The whole screen tested about 5,500 compounds, of which about 2,000 (36%) were called active. Roughly 18% stayed inconclusive and do not appear here. Cut-off read from the data, not from the text of the source: active = normalized growth mostly below about 0.91 (no sharp cut-off); inconclusive = no clear call, values can overlap the other calls; inactive = mostly above about 0.92. Some of the results follow.
Assay: chemical genetic growth profiling, strain panel (AID 1159580);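 note: tested at 20 µM; growth read once vehicle control cultures reached saturation at 30 °C; 1 = growth at the plate median or of vehicle wells; lower values mean less growth of the strain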
Details: S. cerevisiae deletion strains, growth OD

Measured: normalized growth

CCCN1CC(CSC)CC2c3cccc4[nH]cc(c34)CC21 (stereo not drawn)
inactive: locus YAL040C, strain CLN3, stronger effect = lower value 1 | locus YCL061C, strain MRC1 (second series), stronger effect = lower value 0.998 | locus YDR150W, strain NUM1, stronger effect = lower value 0.997 | locus YDR363W, strain ESC2, stronger effect = lower value 0.989 | locus YER002W, strain NOP16, stronger effect = lower value 1.01 | locus YGR078C, strain PAC10, stronger effect = lower value 1.01 | locus YMR307W, strain GAS1, stronger effect = lower value 0.999 | locus YNL128W, strain TEP1, stronger effect = lower value 1.02 | locus YNL153C, strain GIM3, stronger effect = lower value 0.998 | locus YNL175C, strain NOP13, stronger effect = lower value 1.02 | locus YNL197C, strain WHI3, stronger effect = lower value 1.01 | locus YNL224C, strain SQS1, stronger effect = lower value 1.08 | locus YOR083W, strain WHI5 (second series), stronger effect = lower value 1.02

From PubChem BioAssay AID1159580 (chemical genetic matrix, 2015)
